Inconclusive results are not listed. Active and inactive are the calls of the source. The call rests on the fitted dose curve.
Experiment: qHTS assay to identify small molecule agonists of the AP-1 signaling pathway - cell viability counter screen (AID 1159525); further: nearly all actives have a fitted effect of over 55% in size
Conditions: ME-180 (cervical carcinoma) AP-1-bla cells viability, ATP luminescence, 5 h; series mostly up to 76.8 µM
Source text: National Center for Advancing Translational Sciences [NCATS]
NIH Chemical Genomics Center [NCGC]
U.S. Environmental Protection Agency [EPA]
National Institutes of Environmental Health Sciences [NIEHS]
National Toxicology Program [NTP]
U.S. Food and Drug Administration [FDA]
Activator protein-1 (AP-1), a transcription factor, plays an important role in tumor genesis by regulating genes involved in cell proliferation, differentiation, apoptosis, and angiogenesis. AP-1 activity is induced by a complex network of signaling pathways that involves extracellular signals, such as growth factors. The AP-1 protein complex formed from c-Fos and c-Jun binding to the AP-1 response element results in transcriptional activation of genes containing such elements within their promoter.
Low molecular weight molecules have been discovered and developed to modulate various components of these signaling pathways, for example, MAP kinase inhibitors. However, many points of pathway modulation remain untested due to the lack of chemical probes making this signaling locus of general interest.
Using a beta-lactamase reporter-gene under control of the AP-1 response element, a cell-based assay [CellSensor(TM) AP-1-bla ME-180 developed by Invitrogen Corp.] was used to measure EGF-induced signaling. The Tox21 10K library compounds were measured for their ability to positively modulate the action of EC50 EGF on reporter gene activity. Compounds were screened in a 15-pt titration series in 1536-well format. The cytotoxicity of the Tox21 compound library against this cell line was tested in parallel by measuring the intra cellular ATP content in the same wells.
Tox21 Assay Protocol Summary:
2500 cells/5uL in Opti-MEM medium containing 0.5% dialyzed FBS, 0.1 mM NEAA, 1 mM sodium pyruvate and 10 mM HEPES was dispensed into 1536-well black wall/clear bottom plates using a Multidrop dispenser and cells were cultured at 37 degrees Celsius overnight. Next day 23 nL of compounds dissolved in DMSO, positive controls or DMSO were delivered to each well using a pin tool. The plates were incubated at 37 degrees Celsius for 5 hours. 1 uL of LiveBLAzerTM B/G FRET substrate (Solution A+B+C+D) was added to each well using a Flying Reagent Dispenser. After incubated at room temperature for 2.5 hours the plates were measured on an EnVision plate reader at Excitation 405nm, Emission1=460nm and Emission 2=530nm. The %Activity was determined from the ratio of 460nm/530nm.
After the plates were read for Beta-Lactamase assay on Envision; 3 ul Cell Titer Glo (Promega) was added to measure the cytotoxicity and the plates were then incubated at RT in dark for 30 min. The luminescence was read on ViewLux (Perkin Elmer, Shelton, CT) using 6 sec exposure. ViewLux data was expressed as relative luminescence units.
For primary data analysis, raw plate reads for each titration point were first normalized relative to […] EGF control (100%) and DMSO only wells (basal, 0%).
For primary data analysis for viability assay, raw plate reads for each titration point were first normalized Tetra n-octyl ammonium bromide control (-100%) and DMSO (control, 100%).

Q: Which outcome does the source give for `CC(=O)OCC(=O)[C@H]1CC[C@H]2[C@@H]3CCC4=CC(=O)CC[C@]4(C)[C@H]3CC[C@]12C` here?
A: Its outcome is “inactive”.

Q: For `CCC(C)=O`, which outcome is on record?
A: Its outcome is “inactive”.

Q: For `CCN(Cc1cccc(S(=O)(=O)O)c1)c1ccc(C(=C2C=CC(=[N+](CC)Cc3cccc(S(=O)(=O)[O-])c3)C=C2)c2ccccc2)cc1`, which outcome is on record?
A: The outcome was “inactive”.

Q: For `O=C(O)c1ccccc1NCCc1ccccc1`, which outcome is on record?
A: Its outcome is “inactive”.

Q: With `N#C/C(=C1\SCC(c2ccccc2Cl)S1)n1ccnc1` (stereo not given) as the compound, how does the outcome read?
A: The outcome was “inactive”.

Q: With `O=C(CCCN1CCC(O)(c2ccc(Br)cc2)CC1)c1ccc(F)cc1` as the compound, how does the outcome read?
A: Its outcome is “inactive”.

Q: For `CCc1nn(CCCN2CCN(c3cccc(Cl)c3)CC2)c(=O)n1CCOc1ccccc1`, which outcome is on record?
A: Its outcome is “inactive”.

Q: For `COCc1c(C(C)C)nc(C(C)C)c(/C=C/[C@@H](O)C[C@@H](O)CC(=O)O)c1-c1ccc(F)cc1`, which outcome is on record?
A: Its outcome is “inactive”.

Q: Which outcome does the source give for `C/C(=N/NC(=O)c1ccncc1)C(=O)O` here?
A: The outcome was “inactive”.

Q: For `CC1CC(=O)NN=C1c1ccc(NCC(C)(C)NCC(O)COc2cc(Cl)ccc2C#N)cc1` (stereo not given), which outcome is on record?
A: Its outcome is “inactive”.

Q: For `CCN(CC)CCNC(=O)c1ccc(NC(C)=O)cc1`, which outcome is on record?
A: The outcome was “inactive”.

Q: For `NC(=O)N(O)[C@@H]1COc2cc(OCc3ccccc3)ccc21`, which outcome is on record?
A: Its outcome is “inactive”.

Q: With `Cc1cc(OI)c(C(C)C)cc1-c1cc(C(C)C)c(OI)cc1C` as the compound, how does the outcome read?
A: Its outcome is “inactive”.

Q: Which outcome does the source give for `CN(C)C(=O)Nc1ccc(Oc2ccc(Cl)cc2)cc1` here?
A: Its outcome is “inactive”.

Q: Which outcome does the source give for `CCOC(=O)C(C)Oc1ccc(Oc2nc3ccc(Cl)cc3o2)cc1` (stereo not given) here?
A: Its outcome is “inactive”.

Q: For `CCCCCCCC/C=C\CCCCCCCC(=O)OC`, which outcome is on record?
A: Its outcome is “inactive”.

Q: With `CO[Si](C)(OC)OC` as the compound, how does the outcome read?
A: Its outcome is “inactive”.

Q: With `CCCCC(CC)COC(=O)COc1ccc(Cl)cc1C` (stereo not given) as the compound, how does the outcome read?
A: Its outcome is “inactive”.

Q: For `COC(=O)c1cc(Cl)ccc1NS(=O)(=O)C(F)(F)F`, which outcome is on record?
A: The outcome was “inactive”.

Q: Which outcome does the source give for `Fc1c(F)c(F)c(Br)c(F)c1F` here?
A: Its outcome is “inactive”.

Q: With `CCCCC(CC)CNCC(CC)CCCC` (stereo not given) as the compound, how does the outcome read?
A: The outcome was “inactive”.

Q: Which outcome does the source give for `OC/C(Br)=C(\Br)CO` here?
A: Its outcome is “inactive”.

Q: Which outcome does the source give for `Cc1ccc(S(=O)(=O)NC2CCCCC2)cc1` here?
A: The outcome was “inactive”.

Q: With `Cc1nccn1-c1ccc(Sc2cccc(C3(C(N)=O)CCOCC3)c2)cc1` as the compound, how does the outcome read?
A: The outcome was “inactive”.

Q: With `CC1CC(O)CC(C)(C)C1` (stereo not given) as the compound, how does the outcome read?
A: The outcome was “inactive”.

Q: For `CC(CCc1ccc2c(c1)OCO2)NN` (stereo not given), which outcome is on record?
A: Its outcome is “inactive”.

Q: With `CC(C)(C)CC(C)(C)c1ccc(OCCO)cc1` as the compound, how does the outcome read?
A: Its outcome is “inactive”.

Q: For `CNC(=O)N(c1ccccc1)c1ccccc1`, which outcome is on record?
A: Its outcome is “inactive”.

Q: With `O=C(O)c1c(O)c(-c2ccccc2)nc2ccccc12` as the compound, how does the outcome read?
A: The outcome was “inactive”.

Q: For `CCC1(C)CC(=O)NC1=O` (stereo not given), which outcome is on record?
A: The outcome was “inactive”.

Q: For `CC1=C(/C=C/C(C)=C\C=C\C(C)=C\C(=O)O)C(C)(C)CCC1`, which outcome is on record?
A: The outcome was “inactive”.

Q: With `CNC(=S)NC` as the compound, how does the outcome read?
A: The outcome was “inactive”.

Q: For `CC(C)C(=O)O`, which outcome is on record?
A: The outcome was “inactive”.

Q: For `CCC(=O)OC/C=C/c1ccccc1`, which outcome is on record?
A: The outcome was “inactive”.

Q: With `O=C(Nc1ccc([N+](=O)[O-])cc1)Nc1ccc([N+](=O)[O-])cc1` as the compound, how does the outcome read?
A: The outcome was “inactive”.

Q: With `Fc1ccccc1[C@@H](F)COC1CCC(Nc2ncnc3[nH]ncc23)CC1` (stereo not given in full) as the compound, how does the outcome read?
A: The outcome was “inactive”.

Q: Which outcome does the source give for `Nc1nccs1` here?
A: Its outcome is “inactive”.

Q: With `Cc1oc(C)c(C(=O)Nc2ccccc2)c1C` as the compound, how does the outcome read?
A: Its outcome is “inactive”.

Q: For `Oc1ccc(Nc2ccccc2)cc1`, which outcome is on record?
A: Its outcome is “inactive”.

Q: For `[O]=[Bi]`, which viability change, negative = cytotoxic is on record?
A: Its viability change, negative = cytotoxic is 2.46% [at 6.97 µM] (inactive).

From PubChem BioAssay (Tox21)
